# Laboratory results taken from ChEMBL document CHEMBL2218924, “A broad activity screen in support of a chemogenomic map for kinase signalling research and drug discovery” (Biochem J, 2013).
# How the values were obtained:
# [1] = target: Mast/stem cell growth factor receptor Kit (Homo sapiens) (UniProt P10721); details: at 1 µM
# [2] = target: Mast/stem cell growth factor receptor Kit (Homo sapiens) (UniProt P10721); details: at 10 µM
# [3] = target: Proto-oncogene tyrosine-protein kinase Src (Homo sapiens) (UniProt P12931); details: at 1 µM
# Proto-oncogene tyrosine-protein kinase Src (Homo sapiens), sequence (P12931 2-536 limits assumed): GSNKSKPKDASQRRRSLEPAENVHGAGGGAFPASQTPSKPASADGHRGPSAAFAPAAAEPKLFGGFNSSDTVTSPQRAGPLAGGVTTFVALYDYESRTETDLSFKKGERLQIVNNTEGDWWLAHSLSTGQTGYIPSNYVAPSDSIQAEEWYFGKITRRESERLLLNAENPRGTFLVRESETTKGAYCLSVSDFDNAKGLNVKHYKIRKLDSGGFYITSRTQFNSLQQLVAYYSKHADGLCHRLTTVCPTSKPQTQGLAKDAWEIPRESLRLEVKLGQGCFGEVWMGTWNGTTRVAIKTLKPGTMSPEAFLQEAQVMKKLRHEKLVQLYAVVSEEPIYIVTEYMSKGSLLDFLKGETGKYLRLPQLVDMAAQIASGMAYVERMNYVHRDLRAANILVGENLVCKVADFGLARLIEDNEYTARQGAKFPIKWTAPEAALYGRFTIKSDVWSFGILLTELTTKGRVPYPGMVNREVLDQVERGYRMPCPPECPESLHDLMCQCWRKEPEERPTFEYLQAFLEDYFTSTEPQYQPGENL
# [4] = target: Proto-oncogene tyrosine-protein kinase Src (Homo sapiens) (UniProt P12931); details: at 10 µM
# [5] = target: T1, Eukaryotic elongation factor 2 kinase (Homo sapiens) (UniProt O00418); details: at 10 µM
# T1 sequence (whole entry): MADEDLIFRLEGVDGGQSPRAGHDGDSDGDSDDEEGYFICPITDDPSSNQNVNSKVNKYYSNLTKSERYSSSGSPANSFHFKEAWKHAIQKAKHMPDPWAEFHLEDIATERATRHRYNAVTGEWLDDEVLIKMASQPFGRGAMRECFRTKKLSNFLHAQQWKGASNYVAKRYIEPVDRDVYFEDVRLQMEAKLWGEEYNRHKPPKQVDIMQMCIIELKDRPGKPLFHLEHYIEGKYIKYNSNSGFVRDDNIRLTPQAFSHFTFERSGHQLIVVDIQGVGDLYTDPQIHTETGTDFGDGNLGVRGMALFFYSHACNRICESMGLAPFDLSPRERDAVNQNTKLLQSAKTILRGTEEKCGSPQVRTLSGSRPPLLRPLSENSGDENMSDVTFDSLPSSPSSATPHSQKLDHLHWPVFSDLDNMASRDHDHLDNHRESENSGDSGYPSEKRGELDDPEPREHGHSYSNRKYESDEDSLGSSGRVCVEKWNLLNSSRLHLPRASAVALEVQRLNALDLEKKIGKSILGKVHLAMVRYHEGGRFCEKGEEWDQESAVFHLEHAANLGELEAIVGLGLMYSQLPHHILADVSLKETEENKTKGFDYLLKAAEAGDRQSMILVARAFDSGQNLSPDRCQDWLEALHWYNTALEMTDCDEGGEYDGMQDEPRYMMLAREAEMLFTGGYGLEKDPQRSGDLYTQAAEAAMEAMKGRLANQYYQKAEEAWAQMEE
# [6] = target: Serine/threonine-protein kinase mTOR (Homo sapiens) (UniProt P42345); details: at 1 µM
# [7] = target: Serine/threonine-protein kinase mTOR (Homo sapiens) (UniProt P42345); details: at 10 µM
# [8] = target: Serine/threonine-protein kinase mTOR (Homo sapiens) (UniProt P42345); details: at 10 µM; remark: listed apart in the source
# [9] = target: Ribosomal protein S6 kinase beta-1 (Homo sapiens) (UniProt P23443); details: at 1 µM
# Ribosomal protein S6 kinase beta-1 (Homo sapiens), sequence (P23443 whole entry, looked up): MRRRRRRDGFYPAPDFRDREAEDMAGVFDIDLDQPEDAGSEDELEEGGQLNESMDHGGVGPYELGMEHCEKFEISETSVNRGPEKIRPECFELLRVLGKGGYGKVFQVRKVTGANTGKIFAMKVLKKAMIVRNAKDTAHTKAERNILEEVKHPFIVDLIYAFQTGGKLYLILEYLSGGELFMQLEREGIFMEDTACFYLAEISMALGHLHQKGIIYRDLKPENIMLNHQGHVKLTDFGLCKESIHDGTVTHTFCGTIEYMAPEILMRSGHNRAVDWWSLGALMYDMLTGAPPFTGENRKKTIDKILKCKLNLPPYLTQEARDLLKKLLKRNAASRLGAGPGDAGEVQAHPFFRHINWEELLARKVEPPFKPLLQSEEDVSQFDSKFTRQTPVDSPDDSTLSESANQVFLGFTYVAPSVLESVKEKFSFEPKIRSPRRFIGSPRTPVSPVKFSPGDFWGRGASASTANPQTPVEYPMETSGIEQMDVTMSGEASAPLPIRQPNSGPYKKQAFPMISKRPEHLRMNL
# [10] = target: Ribosomal protein S6 kinase beta-1 (Homo sapiens) (UniProt P23443); details: at 10 µM
# [11] = target: Serine/threonine-protein kinase Nek6 (Homo sapiens) (UniProt Q9HC98); details: at 1 µM
# Serine/threonine-protein kinase Nek6 (Homo sapiens), sequence (Q9HC98 whole entry): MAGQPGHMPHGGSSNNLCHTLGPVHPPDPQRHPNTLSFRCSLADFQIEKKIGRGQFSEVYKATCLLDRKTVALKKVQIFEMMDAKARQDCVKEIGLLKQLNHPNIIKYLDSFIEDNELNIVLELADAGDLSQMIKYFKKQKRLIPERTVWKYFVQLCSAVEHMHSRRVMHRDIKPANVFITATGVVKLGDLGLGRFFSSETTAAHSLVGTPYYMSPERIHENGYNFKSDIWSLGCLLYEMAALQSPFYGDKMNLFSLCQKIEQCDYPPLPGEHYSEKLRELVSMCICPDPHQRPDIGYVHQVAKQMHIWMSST
# [12] = target: Serine/threonine-protein kinase Nek6 (Homo sapiens) (UniProt Q9HC98); details: at 10 µM
# [13] = target: Serine/threonine-protein kinase Nek7 (Homo sapiens) (UniProt Q8TDX7); details: at 1 µM
# Serine/threonine-protein kinase Nek7 (Homo sapiens), sequence (Q8TDX7 whole entry, looked up): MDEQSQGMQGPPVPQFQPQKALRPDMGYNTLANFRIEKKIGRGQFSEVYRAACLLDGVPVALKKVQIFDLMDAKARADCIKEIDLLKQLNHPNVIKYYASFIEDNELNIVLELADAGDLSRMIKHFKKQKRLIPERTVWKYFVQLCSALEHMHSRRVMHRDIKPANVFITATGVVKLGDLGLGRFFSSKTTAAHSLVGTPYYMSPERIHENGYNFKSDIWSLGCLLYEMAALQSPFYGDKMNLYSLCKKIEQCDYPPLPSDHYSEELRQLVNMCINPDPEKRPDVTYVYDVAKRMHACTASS
# [14] = target: Serine/threonine-protein kinase Nek7 (Homo sapiens) (UniProt Q8TDX7); details: at 10 µM
# [15] = target: T2, Serine/threonine-protein kinase NLK (Homo sapiens) (UniProt Q9UBE8); details: at 1 µM
# T2 sequence (whole entry): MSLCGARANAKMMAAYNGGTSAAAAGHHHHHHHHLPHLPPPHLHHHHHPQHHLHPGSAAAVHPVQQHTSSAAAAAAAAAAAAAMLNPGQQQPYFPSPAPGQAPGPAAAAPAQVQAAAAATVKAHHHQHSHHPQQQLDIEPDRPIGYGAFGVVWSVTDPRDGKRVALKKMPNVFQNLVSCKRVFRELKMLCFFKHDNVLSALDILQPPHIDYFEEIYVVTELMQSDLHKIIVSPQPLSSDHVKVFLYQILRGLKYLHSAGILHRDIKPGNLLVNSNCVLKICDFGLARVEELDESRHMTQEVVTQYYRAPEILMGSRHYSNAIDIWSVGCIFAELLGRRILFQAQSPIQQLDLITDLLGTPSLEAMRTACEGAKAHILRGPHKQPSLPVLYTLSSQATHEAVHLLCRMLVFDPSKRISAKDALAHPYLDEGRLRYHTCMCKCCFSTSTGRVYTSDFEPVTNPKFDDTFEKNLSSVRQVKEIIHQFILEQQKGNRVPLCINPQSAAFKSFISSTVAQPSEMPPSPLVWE
# [16] = target: T2, Serine/threonine-protein kinase NLK (Homo sapiens); details: at 10 µM
# [17] = target: Serine/threonine-protein kinase PAK 2 (Homo sapiens) (UniProt Q13177); details: at 1 µM
# Serine/threonine-protein kinase PAK 2 (Homo sapiens), sequence (Q13177 whole entry): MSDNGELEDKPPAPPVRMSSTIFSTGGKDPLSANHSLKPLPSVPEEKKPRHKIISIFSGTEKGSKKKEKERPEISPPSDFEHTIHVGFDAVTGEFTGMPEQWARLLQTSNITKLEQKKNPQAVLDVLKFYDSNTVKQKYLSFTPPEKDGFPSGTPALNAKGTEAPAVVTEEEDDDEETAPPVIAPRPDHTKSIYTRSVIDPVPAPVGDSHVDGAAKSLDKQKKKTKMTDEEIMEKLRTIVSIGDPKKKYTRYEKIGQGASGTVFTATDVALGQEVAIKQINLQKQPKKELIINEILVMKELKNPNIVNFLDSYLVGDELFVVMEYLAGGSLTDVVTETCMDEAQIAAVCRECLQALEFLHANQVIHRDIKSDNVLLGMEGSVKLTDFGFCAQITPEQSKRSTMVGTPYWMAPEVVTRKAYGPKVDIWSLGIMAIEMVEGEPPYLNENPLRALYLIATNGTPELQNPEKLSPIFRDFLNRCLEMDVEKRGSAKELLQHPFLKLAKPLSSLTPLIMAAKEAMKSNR
# [18] = target: Serine/threonine-protein kinase PAK 2 (Homo sapiens) (UniProt Q13177); details: at 10 µM
# [19] = target: T1, Eukaryotic elongation factor 2 kinase (Homo sapiens); details: at 1 µM
# [20] = target: Serine/threonine-protein kinase mTOR (Homo sapiens) (UniProt P42345); details: at 1 µM; remark: listed apart in the source
# Mast/stem cell growth factor receptor Kit (Homo sapiens), sequence (P10721 whole entry): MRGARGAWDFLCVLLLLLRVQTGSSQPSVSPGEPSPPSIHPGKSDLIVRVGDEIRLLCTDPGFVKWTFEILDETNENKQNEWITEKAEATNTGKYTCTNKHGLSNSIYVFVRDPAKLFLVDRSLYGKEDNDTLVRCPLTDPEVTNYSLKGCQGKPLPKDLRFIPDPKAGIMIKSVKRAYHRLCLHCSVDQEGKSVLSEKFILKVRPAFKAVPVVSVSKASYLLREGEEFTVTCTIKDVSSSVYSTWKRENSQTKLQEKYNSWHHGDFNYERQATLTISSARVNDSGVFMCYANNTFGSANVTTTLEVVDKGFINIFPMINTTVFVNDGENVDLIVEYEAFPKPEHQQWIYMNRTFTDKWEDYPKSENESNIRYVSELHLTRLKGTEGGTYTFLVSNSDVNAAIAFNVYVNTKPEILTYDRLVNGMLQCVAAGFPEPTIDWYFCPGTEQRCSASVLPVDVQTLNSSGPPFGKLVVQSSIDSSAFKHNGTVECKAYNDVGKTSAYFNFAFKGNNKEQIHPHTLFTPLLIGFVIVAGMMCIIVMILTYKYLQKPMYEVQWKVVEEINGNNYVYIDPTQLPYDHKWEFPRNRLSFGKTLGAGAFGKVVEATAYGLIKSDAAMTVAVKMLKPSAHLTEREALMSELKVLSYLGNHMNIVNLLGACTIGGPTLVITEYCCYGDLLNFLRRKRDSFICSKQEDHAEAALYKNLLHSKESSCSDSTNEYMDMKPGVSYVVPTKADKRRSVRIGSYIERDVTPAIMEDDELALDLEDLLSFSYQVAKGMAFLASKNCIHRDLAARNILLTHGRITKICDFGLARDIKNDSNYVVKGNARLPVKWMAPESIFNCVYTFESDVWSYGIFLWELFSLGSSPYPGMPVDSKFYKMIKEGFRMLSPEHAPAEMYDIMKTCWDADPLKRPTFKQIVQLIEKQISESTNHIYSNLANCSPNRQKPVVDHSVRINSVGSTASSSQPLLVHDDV
Structure (SMILES),residual activity [1],residual activity [2],residual activity [3],residual activity [4],residual activity [5],residual activity [6],residual activity [7],residual activity [8],residual activity [9],residual activity [10],residual activity [11],residual activity [12],residual activity [13],residual activity [14],residual activity [15],residual activity [16],residual activity [17],residual activity [18],residual activity [19],residual activity [20]
Oc1c2ccccc2c2c3c(cccc13)N=N2,91%,30%,89%,64%,92%,104%,77%,84%,55%,14%,107% (inactive),101%,99% (inactive),89% (inactive),78%,71%,96%,86%,,
O=C1NC(=O)/C(=C/c2ccc3c(c2)OC(F)(F)O3)S1,116%,102%,91%,106%,104%,82%,90%,104%,73%,35%,84% (inactive),93%,100% (inactive),97% (inactive),107%,84%,104%,76%,85% (inactive),106%
CCC(=O)Nc1ccc2ncnc(Nc3cccc(Br)c3)c2c1,109%,103%,88%,89%,107%,106%,104%,101%,111%,127%,79% (inactive),110%,89% (inactive),114% (inactive),91%,64%,110%,84%,94% (inactive),123%
O=c1cc(-c2cccc3c2Sc2ccccc2S3)oc(N2CCOCC2)c1,99%,102%,89%,92%,,98%,74%,60%,119%,93%,108% (inactive),122%,109% (inactive),140% (inactive),101%,101%,113%,95%,,89%
Cn1cnc2cc3c(Nc4cccc(Br)c4)ncnc3cc21,114%,92%,64%,32%,,102%,105%,97%,95%,71%,104% (inactive),104%,100% (inactive),103% (inactive),93%,73%,93%,90%,,104%
O=[N+]([O-])c1ccc(-c2nc(-c3ccc(F)cc3)c(-c3ccncc3)[nH]2)cc1,123%,110%,113%,90%,94%,110%,112%,71%,122%,62%,109% (inactive),123%,99% (inactive),111% (inactive),31%,40%,105%,101%,108% (inactive),126%
CN(C)c1ccc(/C=C2\C(=O)Nc3ccccc32)cc1,24%,4%,87%,85%,,78%,101%,89%,69%,29%,108% (inactive),107%,118% (inactive),116% (inactive),110%,88%,96%,100%,,78%
COc1ccc(CNc2nc(N(CCO)CCO)nc3c2ncn3C(C)C)cc1,91%,66%,104%,82%,101%,106%,97%,99%,74%,49%,107% (inactive),96%,96% (inactive),86% (inactive),89%,86%,102%,87%,106% (inactive),128%
O=Nc1c(-c2c(O)[nH]c3ccccc23)[nH]c2ccccc12,20%,2%,35%,5%,93%,100%,98%,89%,37%,13%,91% (inactive),103%,106% (inactive),102% (inactive),82%,67%,103%,54%,109% (inactive),117%
O=C1NC(=O)c2c1c1c3ccccc3[nH]c1c1[nH]c3cc(Br)ccc3c21,107%,94%,117%,93%,,117%,106%,113%,92%,52%,121% (inactive),117%,103% (inactive),89% (inactive),82%,93%,122%,106%,,76%
Oc1n[nH]c2nnc(-c3c(-c4ccccc4)nn4ccccc34)cc12,94%,104%,95%,87%,,97%,76%,76%,106%,96%,103% (inactive),110%,100% (inactive),96% (inactive),90%,86%,94%,99%,,102%
CC(C)n1cnc2/c(=N/c3cccc(Cl)c3)nc(NCCO)[nH]c21,108%,94%,54%,7%,,114%,96%,101%,36%,15%,118% (inactive),98%,102% (inactive),84% (inactive),88%,70%,109%,98%,,82%
CC(C)n1cnc2c(NCc3ccccc3)nc(NCCCO)nc21,111%,98%,100%,86%,98%,109%,114%,104%,105%,100%,107% (inactive),115%,101% (inactive),95% (inactive),95%,86%,106%,100%,108% (inactive),116%
CO[C@H]1C[C@@H]2CC[C@@H](C)[C@@](O)(O2)C(=O)C(=O)N2CCCC[C@H]2C(=O)O[C@H]([C@H](C)C[C@@H]2CC[C@@H](O)[C@H](OC)C2)CC(=O)[C@H](C)/C=C(\C)[C@@H](O)[C@@H](OC)C(=O)[C@H](C)C[C@H](C)/C=C/C=C/C=C/1C,110%,101%,89%,95%,,57%,51%,4%,92%,147%,97% (inactive),118%,97% (inactive),115% (inactive),101%,91%,101%,95%,,-17%
Oc1ccc(-c2nc(-c3ccc(F)cc3)c(-c3ccncc3)[nH]2)cc1,122%,107%,108%,45%,,98%,90%,90%,72%,25%,105% (inactive),110%,114% (inactive),103% (inactive),49%,13%,95%,85%,,123%
Cn1cc(/C=C2\C(=O)Nc3ccc(S(N)(=O)=O)cc32)c2ccccc21,69%,17%,49%,25%,,106%,99%,102%,29%,11%,100% (inactive),112%,103% (inactive),89% (inactive),104%,84%,124%,91%,,104%
O=C1Nc2cc(Br)ccc2/C1=C1/Nc2ccccc2/C1=N\O,18%,21%,2%,3%,89%,76%,76%,82%,30%,29%,108% (inactive),106%,102% (inactive),85% (inactive),79%,85%,75%,88%,94% (inactive),119%
CO[C@H]1[C@@H](OC)C[C@H](C)[C@@H](OC)C2=CC(=O)C=C(NC(=O)/C(C)=C/C=C/[C@H](OC)[C@@H](OC(N)=O)/C(C)=C/[C@@H]1C)C2=O,104%,98%,101%,92%,,95%,103%,89%,75%,43%,103% (inactive),112%,89% (inactive),76% (inactive),110%,83%,108%,83%,,77%
Cc1cc2ncc(-c3ccccc3)nc2cc1C,86%,70%,83%,99%,,93%,100%,83%,80%,52%,104% (inactive),102%,106% (inactive),101% (inactive),105%,91%,97%,94%,,70%
O=C1NC(=O)/C(=C\c2ccc3nccnc3c2)S1,106%,102%,86%,103%,91%,46%,51%,36%,68%,50%,91% (inactive),96%,100% (inactive),106% (inactive),89%,55%,102%,75%,99% (inactive),90%
Ic1cccc(CSc2nnc(-c3ccncc3)o2)c1,97%,102%,113%,83%,,108%,102%,109%,55%,32%,113% (inactive),115%,101% (inactive),81% (inactive),89%,89%,104%,92%,,108%
COc1ccc(S(=O)(=O)N(CCO)c2ccccc2CN(C)C/C=C/c2ccc(Cl)cc2)cc1,115%,100%,116%,90%,,109%,96%,101%,97%,78%,110% (inactive),115%,106% (inactive),93% (inactive),93%,92%,97%,86%,,97%
Cc1ccc(S(=O)(=O)/C=C/C#N)cc1,100%,114%,114%,76%,,95%,101%,82%,133%,102%,99% (inactive),108%,114% (inactive),87% (inactive),101%,92%,107%,98%,,86%
NC(=O)c1ccc2[nH]c(-c3ccc(Oc4ccc(Cl)cc4)cc3)nc2c1,106%,90%,108%,92%,140%,123%,96%,110%,92%,90%,117% (inactive),113%,102% (inactive),104% (inactive),88%,59%,111%,82%,89% (inactive),113%
CC#CC(=O)Nc1cc2c(Nc3ccc(F)c(Cl)c3)ncnc2cn1,111%,100%,89%,92%,,108%,100%,92%,96%,98%,82% (inactive),91%,94% (inactive),100% (inactive),93%,79%,82%,81%,,113%
